PubChem BioAssay (Tox21)
Results filed as inconclusive are left out. Calls of active or inactive are those of the source. Unless noted, calls follow the shape of the dose curve; as a rule, active = well fitted curve in the direction sought with a large enough effect in the repeat runs; inconclusive = weak or mixed curves; inactive = no such curve, though single readings can be large; an effect the other way counts as inactive or inconclusive.

Experiments:
[1] = biological target: Aryl hydrocarbon receptor (Homo sapiens) (UniProt P35869); assay: qHTS assay to identify small molecule that activate the aryl hydrocarbon receptor (AhR) signaling pathway (AID 743085); also: nearly all actives have a fitted effect of over 15% in size; also: potency is read from the fitted curve at half-maximal effect;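 as to activation: HG2L7.5c1 human HepG2 liver cells with stably integrated DRE-driven firefly reporter; series mostly up to about 70 µM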
Sequence of Aryl hydrocarbon receptor (Homo sapiens) (P35869 whole entry, looked up): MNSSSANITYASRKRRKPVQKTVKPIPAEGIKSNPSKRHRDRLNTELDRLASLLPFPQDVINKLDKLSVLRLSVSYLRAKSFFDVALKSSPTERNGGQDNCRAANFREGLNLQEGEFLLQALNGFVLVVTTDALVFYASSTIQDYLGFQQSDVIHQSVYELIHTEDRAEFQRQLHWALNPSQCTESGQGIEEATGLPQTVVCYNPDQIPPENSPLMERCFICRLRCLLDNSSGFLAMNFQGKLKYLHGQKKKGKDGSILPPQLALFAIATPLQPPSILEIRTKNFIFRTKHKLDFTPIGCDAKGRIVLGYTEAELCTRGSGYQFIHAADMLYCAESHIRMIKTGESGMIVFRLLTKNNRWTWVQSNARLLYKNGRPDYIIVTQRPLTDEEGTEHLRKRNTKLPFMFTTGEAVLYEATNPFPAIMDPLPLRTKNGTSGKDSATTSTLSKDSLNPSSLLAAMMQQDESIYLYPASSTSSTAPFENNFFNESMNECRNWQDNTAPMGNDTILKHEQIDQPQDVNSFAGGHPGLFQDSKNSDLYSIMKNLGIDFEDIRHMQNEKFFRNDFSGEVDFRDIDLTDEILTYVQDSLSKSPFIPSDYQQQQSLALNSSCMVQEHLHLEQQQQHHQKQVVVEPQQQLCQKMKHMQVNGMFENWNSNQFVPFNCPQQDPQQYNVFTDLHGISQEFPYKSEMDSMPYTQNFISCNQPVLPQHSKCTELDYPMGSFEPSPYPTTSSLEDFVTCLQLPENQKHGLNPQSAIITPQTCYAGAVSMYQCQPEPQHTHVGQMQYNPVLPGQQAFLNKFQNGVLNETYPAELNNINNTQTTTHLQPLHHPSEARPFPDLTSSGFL
Method in brief: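 A multiplexed format paired cell viability (CellTiter-Fluor fluorescence) with AhR-dependent luciferase output (ONE-Glo luminescence) in the same wells of HepG2 DRE-luc cells after 24 h compound exposure at 37C.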

[2] = qHTS assay to identify small molecule that activate the aryl hydrocarbon receptor (AhR) signaling pathway - cell viability counter screen (AID 743086); also: nearly all actives have a fitted effect of over 45% in size; also: potency is read from the fitted curve at half-maximal effect
Method in brief: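 HepG2-AhR-luc (HG2L7.5c1) cells, 4000/well, were preincubated 5 h at 37C, exposed to compound in qHTS format for 24 hr at 37C, then given CellTiter-Fluor for 30 min; viability was read as fluorescence in the reporter wells.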

[3] = biological target: Peroxisome proliferator-activated receptor gamma (Homo sapiens) (UniProt P37231); assay: qHTS assay to identify small molecule agonists of the peroxisome proliferator-activated receptor gamma (PPARg) signaling pathway (AID 743094; active = well fitted activation curve with a large enough effect in the signal ratio in the repeat runs, not every such curve was filed as active; the % refers to the signal ratio)
Sequence of Peroxisome proliferator-activated receptor gamma (Homo sapiens) (P37231 whole entry, looked up): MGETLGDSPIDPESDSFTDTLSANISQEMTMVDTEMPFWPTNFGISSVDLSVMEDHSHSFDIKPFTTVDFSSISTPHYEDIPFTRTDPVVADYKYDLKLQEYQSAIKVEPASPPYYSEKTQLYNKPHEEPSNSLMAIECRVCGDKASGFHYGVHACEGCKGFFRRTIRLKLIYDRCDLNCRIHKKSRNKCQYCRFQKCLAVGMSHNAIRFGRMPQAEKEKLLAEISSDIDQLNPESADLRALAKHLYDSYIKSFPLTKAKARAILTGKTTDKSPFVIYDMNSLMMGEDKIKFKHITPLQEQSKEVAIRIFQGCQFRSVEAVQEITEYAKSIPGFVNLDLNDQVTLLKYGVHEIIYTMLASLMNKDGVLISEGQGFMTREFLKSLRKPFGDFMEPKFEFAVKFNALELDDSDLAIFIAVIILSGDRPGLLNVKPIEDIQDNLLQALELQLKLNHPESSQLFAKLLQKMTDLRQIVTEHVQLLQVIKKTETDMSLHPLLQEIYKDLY
Method in brief: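 Reporter activation was scored by fluorescence of cleaved LiveBLAzer B/G substrate (1 h, room temperature) in PPARg-bla HEK293H cells previously treated 17 h at 37C with DMSO-dissolved compounds.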

[4] = biological target: Peroxisome proliferator-activated receptor gamma (Homo sapiens) (UniProt P37231); assay: qHTS assay to identify small molecule antagonists of the peroxisome proliferator-activated receptor gamma (PPARg) signaling pathway (AID 743191; calls by dose curve; also: series mostly up to about 63 µM; nearly all actives have a fitted effect of over 30% in size)
Method in brief: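 GeneBLAzer PPARg UAS-bla HEK293H cells carrying a UAS-driven beta-lactamase reporter were plated at 3000 cells/well, preincubated 5 h at 37C, then given compound for 17 h at 37C; LiveBLAzer B/G FRET substrate was read after 1 h at room temperature.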

[5] = qHTS assay to identify small molecule antagonists of the peroxisome proliferator-activated receptor gamma (PPARg) signaling pathway - cell viability counter screen (AID 743194); also: nearly all actives have a fitted effect of over 55% in size
Method in brief: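 PPARg-UAS-bla HEK293H cells were plated, rested 5 h at 37 C, then treated with compounds plus rosiglitazone (50 nM final) for 17 h at 37 C; viability was then read by CellTiter-Glo luminescence after 30 min at room temperature.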

[6] = qHTS assay for small molecule agonists of the antioxidant response element (ARE) signaling pathway - cell viability counter screen (AID 743203; calls by dose curve; also: nearly all actives have a fitted effect of over 55% in size; also: potency is read from the fitted curve at half-maximal effect)
Method in brief: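 Viability counter screen: stably transfected ARE-bla HepG2 line, 16 hrs compound exposure at 37C/5% CO2, ATP-based CellTiter-Glo luminescence measured in the reporter wells.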

[7] = qHTS assay for small molecule activators of the heat shock response signaling pathway - cell viability counter screen (AID 743209); also: nearly all actives have a fitted effect of over 50% in size
Method in brief: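 Viability of HSE-bla HeLa cells is measured with CellTiter-Glo in the wells already used for the reporter read. Compound exposure lasts 5 h at 37 C, and luminescence is read after 30 min at room temperature.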

[8] = qHTS assay for small molecule activators of the heat shock response signaling pathway (AID 743210; active = well fitted activation curve with a large enough effect in the signal ratio in the repeat runs, with a control signal flat, not every such curve was filed as active; the % refers to the signal ratio; also: series mostly up to about 63 µM)
Method in brief: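 Heat shock element–beta-lactamase HeLa reporter cells; qHTS with compounds for 5 h at 37 C; detection by FRET substrate fluorescence after 2.5 h at RT.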

[9] = qHTS assay to identify small molecule agonists of the peroxisome proliferator-activated receptor delta (PPARd) signaling pathway - cell viability counter screen (AID 743211); also: nearly all actives have a fitted effect of over 55% in size
Method in brief: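 Tox21 library compounds, delivered in DMSO, were incubated 17 h with PPARd-bla HEK293H cells; cytotoxicity was taken from CellTiter-Glo luminescence read 30 min after reagent addition.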

[10] = biological target: Peroxisome proliferator-activated receptor delta (Homo sapiens) (UniProt Q03181); assay: qHTS assay to identify small molecule agonists of the peroxisome proliferator-activated receptor delta (PPARd) signaling pathway (AID 743212; calls by dose curve)
Sequence of Peroxisome proliferator-activated receptor delta (Homo sapiens) (Q03181 whole entry, looked up): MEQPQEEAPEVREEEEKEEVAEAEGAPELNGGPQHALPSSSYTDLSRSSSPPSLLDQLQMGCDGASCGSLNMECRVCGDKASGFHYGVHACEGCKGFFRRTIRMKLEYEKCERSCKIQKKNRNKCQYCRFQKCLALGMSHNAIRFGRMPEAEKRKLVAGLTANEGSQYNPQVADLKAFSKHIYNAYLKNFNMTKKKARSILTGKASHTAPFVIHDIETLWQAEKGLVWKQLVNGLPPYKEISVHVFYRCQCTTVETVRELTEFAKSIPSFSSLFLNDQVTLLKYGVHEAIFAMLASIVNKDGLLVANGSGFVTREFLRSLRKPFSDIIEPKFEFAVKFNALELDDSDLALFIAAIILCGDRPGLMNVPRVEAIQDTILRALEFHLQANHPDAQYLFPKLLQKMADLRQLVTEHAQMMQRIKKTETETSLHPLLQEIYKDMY
Method in brief: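 Beta-lactamase reporter read by fluorescence (LiveBLAzer B/G FRET, 2 h, room temperature). Test agents, in DMSO, incubated at 37 C with PPARd-bla HEK293H cells.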

[11] = qHTS assay to identify small molecule antagonists of the peroxisome proliferator-activated receptor delta (PPARd) signaling pathway - cell viability counter screen (AID 743213); also: nearly all actives have a fitted effect of over 50% in size
Method in brief: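 Cytotoxicity counter screen: CellTiter-Glo luminescence read 30 min after addition, in the same wells as the reporter assay. There, PPARd UAS-bla HEK293H cells (3000/well) were treated 17 h at 37 C with compound and 300 nM L165041.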

[12] = biological target: Peroxisome proliferator-activated receptor delta (Homo sapiens) (UniProt Q03181); assay: qHTS assay to identify small molecule antagonists of the peroxisome proliferator-activated receptor delta (PPARd) signaling pathway (AID 743215; active = well fitted inhibition curve with a large enough effect in the signal ratio in the repeat runs, not every such curve was filed as active; the % refers to the signal ratio;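 also: cells stimulated with agonist L165041 at 300 nM final during compound exposure; series mostly up to about 62 µM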)
Method in brief: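 Plated HEK293H PPARd-bla cells rested 5 h at 37 C and 5% CO2. Compound, then agonist L165041 at 300 nM final, was added; 17 h at 37 C followed. Substrate loading, 2 h room temperature, fluorescence measured.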

[13] = biological target: Bile acid receptor (Homo sapiens) (UniProt Q96RI1); assay: qHTS assay to identify small molecule antagonists of the farnesoid-X-receptor (FXR) signaling pathway (AID 743217; active = well fitted inhibition curve with a large enough effect in the signal ratio in the repeat runs, not every such curve was filed as active; the % refers to the signal ratio)
Sequence of Bile acid receptor (Homo sapiens) (Q96RI1 whole entry, looked up): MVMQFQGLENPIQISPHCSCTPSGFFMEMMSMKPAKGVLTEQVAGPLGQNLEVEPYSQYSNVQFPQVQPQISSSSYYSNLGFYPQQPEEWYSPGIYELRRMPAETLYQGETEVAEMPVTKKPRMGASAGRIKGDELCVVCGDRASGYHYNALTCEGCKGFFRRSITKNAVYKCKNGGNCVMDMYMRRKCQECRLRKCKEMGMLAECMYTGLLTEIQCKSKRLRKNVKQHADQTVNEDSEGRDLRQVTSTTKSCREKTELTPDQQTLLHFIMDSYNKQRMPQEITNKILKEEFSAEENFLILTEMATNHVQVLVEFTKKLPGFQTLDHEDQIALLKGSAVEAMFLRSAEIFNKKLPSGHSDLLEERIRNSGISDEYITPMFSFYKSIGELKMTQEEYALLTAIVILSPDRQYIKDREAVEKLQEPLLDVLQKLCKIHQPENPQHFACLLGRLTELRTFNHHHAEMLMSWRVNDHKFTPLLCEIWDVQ
Method in brief: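 Screen of the Tox21 10K library in quantitative HTS format using FXR-UAS-bla HEK 293T reporter cells. Agonist chenodeoxycholic acid, 50 uM final, added with compounds; 16 h incubation at 37 °C; beta-lactamase FRET fluorescence measured.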

[14] = qHTS assay to identify small molecule agonists of the farnesoid-X-receptor (FXR) signaling pathway - cell viability counter screen (AID 743218); also: nearly all actives have a fitted effect of over 45% in size
Method in brief: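 Viability of FXR-bla HEK 293T cells is measured by ATP-based CellTiter-Glo luminescence following 16 h compound treatment at 37 C and a prior 2 h room-temperature beta-lactamase substrate step.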

[15] = biological target: Bile acid receptor (Homo sapiens) (UniProt Q96RI1); assay: qHTS assay to identify small molecule agonists of the farnesoid-X-receptor (FXR) signaling pathway (AID 743220; active = well fitted activation curve with a large enough effect in the signal ratio in the repeat runs, not every such curve was filed as active; the % refers to the signal ratio)
Method in brief: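 FXR-UAS-bla HEK 293T cells carrying a UAS-driven beta-lactamase reporter were plated for 5 h at 37C/5% CO2, then exposed to DMSO-dissolved Tox21 10K compounds for 16 h at 37C. A LiveBLAzer B/G FRET substrate was loaded for 2 h at room temperature before fluorescence reading.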

[16] = qHTS assay to identify small molecule antagonists of the farnesoid-X-receptor (FXR) signaling pathway - cell viability counter screen (AID 743221; active = well fitted cell-killing curve with a large enough effect in the repeat runs, not every such curve was filed as active; also: nearly all actives have a fitted effect of over 50% in size)
Method in brief: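 Cytotoxicity is taken from ATP luminescence (CellTiter-Glo, 30 min, room temperature) in FXR-bla HEK 293T cells previously incubated 16 h at 37 C with compound and chenodeoxycholic acid at 50 uM final.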

[17] = biological target: Vitamin D3 receptor (Homo sapiens) (UniProt P11473); assay: qHTS assay to identify small molecule antagonists of the vitamin D receptor (VDR) signaling pathway (AID 743223; active = well fitted inhibition curve with a large enough effect in the signal ratio in the repeat runs, not every such curve was filed as active; the % refers to the signal ratio)
Sequence of Vitamin D3 receptor (Homo sapiens) (P11473 whole entry, looked up): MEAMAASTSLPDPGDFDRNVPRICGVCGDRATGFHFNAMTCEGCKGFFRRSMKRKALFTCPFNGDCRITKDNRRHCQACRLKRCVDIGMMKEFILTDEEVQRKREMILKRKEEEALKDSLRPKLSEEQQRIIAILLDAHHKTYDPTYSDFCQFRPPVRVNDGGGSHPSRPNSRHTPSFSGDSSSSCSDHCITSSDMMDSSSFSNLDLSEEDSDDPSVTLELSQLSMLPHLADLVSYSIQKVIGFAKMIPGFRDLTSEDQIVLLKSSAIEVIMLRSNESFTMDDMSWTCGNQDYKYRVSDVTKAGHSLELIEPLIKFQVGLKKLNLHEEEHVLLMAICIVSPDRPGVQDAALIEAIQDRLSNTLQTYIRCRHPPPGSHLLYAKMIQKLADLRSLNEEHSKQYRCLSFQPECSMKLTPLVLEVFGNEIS
Method in brief: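 Quantitative HTS in VDR-bla reporter cells stimulated with 1alpha,25-dihydroxyvitamin D3, 3 nM final. Compound exposure 16 h, 37C, 5% CO2. Read-out: beta-lactamase FRET substrate fluorescence, 2 h RT.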

[18] = qHTS assay to identify small molecule agonists of the vitamin D receptor (VDR) signaling pathway - cell viability counter screen (AID 743224); also: series mostly up to about 63 µM; nearly all actives have a fitted effect of over 50% in size
Method in brief: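 Compounds were pin-transferred onto VDR-bla cells plated 4 h earlier; following 16 h incubation at 37C, cell viability was quantified by CellTiter-Glo luminescence after 30 min at room temperature.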

[19] = qHTS assay for small molecule agonists of the antioxidant response element (ARE) signaling pathway (AID 743202; active = well fitted activation curve with a large enough effect in the signal ratio in the repeat runs, not every such curve was filed as active; the % refers to the signal ratio; also: potency is read from the fitted curve at half-maximal effect)
Method in brief: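 Following a 16 h, 37 C exposure of reporter HepG2 cells (ARE-driven beta-lactamase, 2,000 cells/well) to compounds, FRET substrate was applied for 2 h at room temperature and fluorescence intensity recorded.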

[20] = biological target: Vitamin D3 receptor (Homo sapiens) (UniProt P11473); assay: qHTS assay to identify small molecule agonists of the vitamin D receptor (VDR) signaling pathway (AID 743222; calls by dose curve)
Method in brief: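 Fluorescence from cleaved LiveBLAzer B/G FRET substrate served as readout. VDR-bla cells had been treated 16 h at 37C with test compounds in DMSO, following a 4 h settling period, and substrate was loaded for 2 h at RT.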

Measured: Potency

Cc1nc2ccccn2c(=O)c1CCN1CCC(C(=O)c2ccc(F)cc2)CC1
not listed: [19] | [20]
inactive: all other assays above

O=C(NCCCN1CCOCC1)c1ccc(Cl)cc1
not listed: [12] | [13] | [15] | [18]
inactive: all other assays above

CCCCCCCC/C=C\CCCCCCCC(=O)OC
not listed: [12] | [13] | [14] | [15] | [17]
inactive: all other assays above

CC1=CC(=O)CC(C)(C)C1(O)/C=C/C(C)=C\C(=O)O (stereo unspecified)
not listed: [7] | [17]
inactive: all other assays above

CC(C)C(=O)O
not listed: [11] | [13] | [15]
inactive: all other assays above

CCCCN(CCCC)CCCOC(=O)c1ccc(N)cc1
not listed: [8] | [10] | [12] | [13] | [15] | [17] | [18] | [20]
inactive: all other assays above

CCC(C(=O)OCCOCCN(CC)CC)c1ccccc1 (stereo unspecified)
not listed: [4] | [10] | [12] | [15]
inactive: all other assays above

CN1CCN(c2c(F)cc3c(=O)c(C(=O)O)cn4c3c2OCN4C)CC1
inactive: [1] | [2] | [3] | [5] | [19] | [6] | [9] | [10] | [12] | [16] | [18]

CCC(C)(O)CCC=C(C)C (stereo unspecified)
not listed: [5] | [12] | [13] | [15] | [18]
inactive: all other assays above

Cc1cc2nc3ccc(=[N+](C)C)cc-3sc2cc1N
inactive: [3] | [7] | [10] | [11] | [12] | [16] | [20] | [17]
active: [1] 4.22 µM | [2] 9.44 µM | [19] 2.11 µM | [6] 11.9 µM

CC(C)c1nnc2ccc(-c3ocnc3-c3cc(F)ccc3F)cn12
not listed: [4] | [10] | [12] | [13] | [19] | [20]
inactive: all other assays above

CCCCC/C(=C\c1ccccc1)CO
not listed: [4] | [5] | [11] | [12] | [15] | [18]
inactive: all other assays above

C=C(C)C(=O)OCCOC(=O)CC(C)=O
not listed: [5] | [11] | [12] | [17]
inactive: all other assays above

CCCCOC(=O)CCS
not listed: [4] | [7] | [13] | [17]
inactive: all other assays above

CC(=O)[C@H]1CC[C@H]2[C@@H]3C=CC4=CC(=O)CC[C@@]4(C)[C@@H]3CC[C@]12C
active: [19] 13.3 µM
not listed: [4] | [7] | [10] | [12] | [13] | [14] | [17] | [20]
inactive: all other assays above

O=C(O)c1ccc(CO)o1
not listed: [3] | [17]
inactive: all other assays above

CCCCCCOC(=O)C(C)C
not listed: [4] | [6] | [12] | [13]
inactive: all other assays above
